Experimental data taken from PubChem BioAssay (NCI).
About 79,000 compounds went through this panel and 15% of them were active in at least one assay; those are over-represented in the sample as a whole. The source made the active and inactive calls. No stated cut-off is given here; in the data, active means growth inhibition above about 70%; inactive means the rest.

Legend:
[1] = NCI Yeast Anticancer Drug Screen. Data for the rad50 strain (AID 155);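 further: 0% = growth of vehicle-only cultures of the same strain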; conditions: S. cerevisiae rad50 strain growth inhibition; at 50.0 µM; hits give high values
In short: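 Vehicle-treated cultures provide the reference for the growth inhibition reported for compound-exposed, repair-deficient yeast.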

[2] = NCI Yeast Anticancer Drug Screen. Data for the mec2-1 strain (AID 157); conditions: S. cerevisiae mec2-1 strain, at 50.0 µM, hits give high values
In short: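 Mutant yeast (mec2-1) grown with compound; growth inhibition relative to vehicle control reported.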

[3] = NCI Yeast Anticancer Drug Screen. Data for the sgs1 mgt1 strain (AID 161);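 further: 0% = growth of cultures given vehicle only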; conditions: S. cerevisiae sgs1 mgt1 strain, at 50.0 µM, hits give high values
In short: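 Compounds are added to genetically altered yeast, and growth is compared with cultures given vehicle alone to give percent inhibition.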

[4] = NCI Yeast Anticancer Drug Screen. Data for the cln2 rad14 strain (AID 165);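 further: 0% = growth equal to vehicle treated cultures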; conditions: S. cerevisiae cln2 rad14 strain, at 50.0 µM, hits give high values
In short: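 Readout is yeast growth inhibition versus vehicle-treated controls, using a strain with cln2 and rad14 alterations exposed to compound.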

[5] = NCI Yeast Anticancer Drug Screen. Data for the bub3 strain (AID 167); conditions: S. cerevisiae bub3 mutant strain, at 50.0 µM, hits give high values
In short: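 Mutant yeast screening strain plus compound; vehicle-treated cultures serve as the 0% inhibition reference.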

[6] = NCI Yeast Anticancer Drug Screen. Data for the mlh1 rad18 strain (AID 175); conditions: S. cerevisiae mlh1 rad18 strain growth inhibition; at 50.0 µM; hits give high values
In short: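 Genetically defined yeast (DNA repair-deficient) exposed to compounds; growth inhibition determined relative to vehicle.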

Measured: growth inhibition

C=CCNC(=O)CCCCCCCC1C(CCCCCCCC)C2(Cl)C(Cl)=C(Cl)C1(Cl)C2(Cl)Cl (stereo not given)
inactive: [1] 23.6% | [2] -4.6% | [3] 18.2% | [4] -12.2% | [5] 1.75% | [6] 17.8%

O=C1CC(NC(=O)C(F)(F)F)c2c1csc2Br (stereo not given)
inactive: [1] -20.6% | [2] -2.55% | [3] -9.1% | [4] -12.6% | [5] -11% | [6] 20.2%

O=C(CN1C(=O)c2ccccc2C1=O)OC1C=CCCC1 (stereo not given)
inactive: [1] 12.2% | [2] 0.65% | [3] 1.5% | [4] 18.7% | [5] 9.6% | [6] 10.3%

COc1ccc(COC=O)cc1
inactive: [1] 21.8% | [2] -5.1% | [3] -0.8% | [4] 1.55% | [5] 11.3% | [6] 24.4%

C[N+](C)(C)CBr
inactive: [1] 36.8% | [2] -11% | [3] -21.5% | [4] -40.6% | [5] 4.75% | [6] -37.2%

Nc1ccc(-c2nc3ccc(N)cc3[nH]2)cc1
inactive: [1] -17.1% | [2] -17.9% | [3] -18.1% | [4] 6.45% | [5] -4% | [6] -18.2%

CCOc1nc(OCC)c2cnn(C)c2n1
inactive: [1] 6.3% | [2] 1.75% | [3] -3.55% | [4] -28.8% | [5] 7.55% | [6] -3.55%

O=C(O)C1(NO)CCCCC1
inactive: [1] -6.9% | [2] 6.7% | [3] -11.8% | [4] -9% | [5] -12.6% | [6] -5.4%

C=CCOC(=O)CC
inactive: [1] 5.95% | [2] -13.2% | [3] -13% | [4] -6.05% | [5] -15.4% | [6] -10%

CC(=O)OCC1OC(n2ccc(=O)[nH]c2=O)CC1N=[N+]=[N-] (stereo not given)
inactive: [1] -25.1% | [2] 8.7% | [3] 1.05% | [4] -48.3% | [5] 13.3% | [6] 0.35%

Nc1nc2ncn(COC(CO)CO)c2c(=O)[nH]1
inactive: [1] 7% | [2] 6.9% | [3] -2.3% | [4] 18.6% | [5] 0.85% | [6] 20.1%

CCCCCCCCCCCC1=C(O)C(=O)C(I)=C(O)C1=O
inactive: [1] 63.2% | [2] 58.5% | [3] 63.1% | [4] 51.3% | [5] 14.4% | [6] 54.7%

CCOC(=O)c1ccc(N2C(=S)N(C(=O)c3ccccc3)C(=Nc3ccccc3)C2=Nc2ccccc2)cc1
inactive: [1] 11.2% | [2] 3.15% | [3] 5.25% | [4] 1.35% | [5] 3.85% | [6] -37.4%

CSc1cnc2ccccc2c1Sc1c[nH]c2ccccc2c1=O
inactive: [1] -15% | [2] 3.65% | [3] 1.15% | [4] 11.8% | [5] -8.05% | [6] -12.4%

O=C(NCCc1c[nH]c2ccccc12)C1CCCCC1
inactive: [1] -3.65% | [2] -5.45% | [3] 7.85% | [4] -25.6% | [5] 14.1% | [6] -10.1%

C/C=C/C1OC(OC)(OC)C1(OC)OC (stereo not given)
inactive: [1] 38.8% | [2] 9.85% | [3] 18.9% | [4] 3.25% | [5] 11.3% | [6] 11.6%

CCOC(=O)/C(C#N)=C/c1cc(Br)c(O)c(OC)c1
inactive: [1] -12.3% | [2] -22% | [3] 25.4% | [4] -0.8% | [5] 6.25% | [6] 10.8%

c1ccc2c(CCNC3=NCCO3)cccc2c1
inactive: [1] -11.1% | [2] -16.6% | [3] -10.8% | [4] -7.5% | [5] -1.6% | [6] 1.45%

Nc1ccccc1N/N=C/c1ccccc1
inactive: [1] -4.3% | [2] 15.3% | [3] -15.4% | [4] -37.5% | [5] -15.3% | [6] 5.25%

Cc1ccc(S(=O)(=O)n2ccnc2)cc1
inactive: [1] -46% | [2] -21.9% | [3] -1.25% | [4] 15.9% | [5] 11.7% | [6] -25.9%

CCCC(=O)OCC(COC(=O)CCC)OC(=O)CCC
inactive: [1] -26.8% | [2] -8.35% | [3] -17.4% | [4] 24.6% | [5] 4.9% | [6] 7.1%

CCCCCCCCCCCCCCCC(=O)CCCCCCCCCCCCCCC
inactive: [1] 21.1% | [2] -15.9% | [3] 6.35% | [4] -3.8% | [5] -0.95% | [6] 28.9%

CCSCN1CCN(CSCC)CC1
inactive: [1] 1.35% | [2] 1.15% | [3] 3.5% | [4] 27.5% | [5] -11.9% | [6] -5.05%

O=C(Nc1ccc(NC(=O)OCc2ccccc2)c(Cl)c1)OCc1ccccc1
inactive: [1] 20.4% | [2] 11.3% | [3] 6.85% | [4] -26.6% | [5] 6.3% | [6] 3%

COc1ccc2[nH]cc(CN3CCC(CO)(c4ccccc4)CC3)c2c1
inactive: [1] 13.4% | [2] 1.2% | [3] -16.4% | [4] 6.9% | [5] 5.95% | [6] 3.55%

CC(=O)c1ccc(N=C2C(=O)Nc3ccccc32)cc1
inactive: [1] 28.9% | [2] 15.8% | [3] 10.4% | [4] 19.8% | [5] 9% | [6] 25.8%

CC(CN1CCCC1)(Oc1ccccc1)C(=O)c1ccccc1 (stereo not given)
inactive: [1] 16.6% | [2] -0.45% | [3] 15.1% | [4] 7.8% | [5] 10.1% | [6] 2.45%

CCCCn1nnnc1N
inactive: [1] 3.45% | [2] 6.4% | [3] -8.2% | [4] 12% | [5] 17.8% | [6] 6.85%

C#CCOCn1cc(C)c(=O)[nH]c1=O
inactive: [1] 0.4% | [2] -0.1% | [3] 16.5% | [4] 10.4% | [5] 0.05% | [6] 12.4%

CC(C)(C)c1cc2c3c(c1)C(C(F)(F)F)(C(F)(F)F)OS3(=O)(O)OC2(C(F)(F)F)C(F)(F)F
inactive: [1] 22.5% | [2] 38.8% | [3] 15.8% | [4] -2.25% | [5] 4.2% | [6] 39%

Nc1ccc(F)c([N+](=O)[O-])c1
inactive: [1] -6.05% | [2] 0.65% | [3] -1.6% | [4] -23.6% | [5] -1.55% | [6] -1.2%

COC(=O)c1cc(C(=O)OC)c(C/C(=N/NC(N)=S)C(=O)Nc2ccc(Cl)c(Cl)c2)nc1C/C(=N/NC(N)=S)C(=O)Nc1ccc(Cl)c(Cl)c1
inactive: [1] 28.4% | [2] 14.9% | [3] 7.1% | [4] 34.2% | [5] 32.7% | [6] 44%

CCOC(=O)C(C)(C(=O)OCC)C(C)Cc1cccc2ccccc12 (stereo not given)
inactive: [1] -12.6% | [2] 0.95% | [3] -4.45% | [4] -31.4% | [5] -7.15% | [6] -3.6%

Nc1nc(-c2ccccn2)cc(-c2cc(-c3ccccn3)nc(N)n2)n1
inactive: [1] -12.1% | [2] -11.6% | [3] -18.2% | [4] -0.7% | [5] -9.75% | [6] 6.25%

O=[N+]([O-])c1ccc(CSc2ncnc3c2ncn3C2OC(CO)C(O)C2O)cc1 (stereo not given)
inactive: [1] 10.7% | [2] 22.6% | [3] 9.5% | [4] -7.35% | [5] -4.05% | [6] -17.4%
